ATXN viability: viability counter-screen for ATXN expression inhibitors; S2 cells (HEK-293 line with an ATXN2-luciferase reporter) viability, CellTiter-Fluor protease fluorescence, 24 h; Potency, µM (top dose mostly 56.7 µM), usual class: cytotoxic; 0.49% of 400,000 active; also: nearly all actives have a fitted effect of over 40% in size
TGFb inhibitor: TGF-b pathway inhibition; AID 588855; 1.2% of 410,000 active; Potency, µM (titrated, usually from 46.1 µM), usual class: inhibitors; HepG2 CAGA-GFP TGF-b/SMAD3 reporter, GFP fluorescence, 18 h; TGF-beta stimulated, 500 pg/mL final; also: nearly all actives have a fitted effect of over 65% in size
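TGF-beta reporter screen: HEPG2 CAGA-GFP, 1% FBS, 500 pg/mL TGF-beta final, 18 h; per-cell GFP summed per well; curves fitted and categorized by class.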
Giardia killer: Giardia lamblia killing | AID 540267 | Giardia lamblia trophozoite viability | 0.15% of 340,000 active | activity change, % at 7.66 µM, hits read low; in the data active = activity change below about -80%; inconclusive = between about -30% and that limit;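 also: parasites exposed to compound for two days anaerobically before the ATP read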
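Anaerobic 48 hrs incubation at 37 deg C of 100 trophozoites/well with test compounds; ATPLite 1-Step luminescence, 15-30 min RT, reports cellular ATP as viability.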
uPA surface inh: blocks generation of uPA at the cell surface; cell surface uPA generation assay, qHTS; Potency, µM (doses to about 38.3 µM), actives largely listed as inhibitors; 0.31% of 330,000 active; AID 540303; active = well fitted inhibition curve with a large enough effect; inconclusive = small, poorly fitted or top-dose-only effect; inactive = no such curve, though single readings can be large or run the other way; tested in mouse RAW 264.7 cells; also: nearly all actives have a fitted effect of over 55% in size
ATXN2 expr inh: ATXN2 expression inhibition; Potency, µM (top dose mostly 57 µM), actives largely listed as inhibitors; HEK-293 ATXN2-luciferase reporter, luminescence, 24 h; 0.72% of 360,000 active; also: nearly all actives have a fitted effect of over 55% in size
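qHTS (up to 57 uM final) was run with 24 h compound exposure of reporter cells at 37 °C. Each well was multiplexed: SteadyGlo luminescence measured ATXN2-luciferase expression after a fluorogenic Gly-Phe-AFC viability readout (25 uM final).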
HepG2 tox-1: HepG2 cytotoxicity, counter-screen for TGF-b inhibitors. HepG2 CAGA-GFP viability, ATP luminescence, 18 h. Potency, µM (series often up to 46.1 µM), actives largely listed as cytotoxic. 0.76% of 410,000 active. AID 588856
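HepG2 CAGA-GFP cells (1000/well, DMEM with 1% FBS) received compound, then TGF-beta at 500 pg/mL final, and were incubated 18 hours at 37 degrees C. Viability was read by CellTiter-Glo luminescence. Media-only wells were set as complete cell-killing and DMSO as no toxicity.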
TGFb CAGA inh: confirmation of TGF-b signaling inhibitors in HepG2 reporter cells. shares compounds with TGFb inhibitor. HepG2 CAGA-GFP TGF-b reporter, GFP fluorescence, 18 h; cells stimulated with TGF-beta, 500 pg/mL. Potency, µM (top dose mostly 46.1 µM), most hits filed as inhibitors. 63% of 1,600 active. AID 720534; also: nearly all actives have a fitted effect of over 65% in size
HepG2 tox-2: HepG2 cytotoxicity, TGF-b inhibitor counterscreen; shares compounds with TGFb inhibitor; HepG2 CAGA-GFP viability, ATP luminescence, 18 h; cells stimulated with TGF-beta, 500 pg/mL; Potency, µM (highest dose often 46.1 µM), usual class: inhibitors; 27% of 1,600 active; also: nearly all actives have a fitted effect of over 70% in size
CCL64 TGFb inh: blocks TGF-b signaling in CCL64 reporter cells; shares compounds with TGFb inhibitor; Potency, µM (titrated, usually from 46.1 µM), actives largely listed as inhibitors; CCL64 CAGA-GFP reporter, TGF-b stimulated, GFP fluorescence, 18 h; 41% of 1,600 active; also: nearly all actives have a fitted effect of over 65% in size
COP TGFb inh: blocks TGF-b signaling in HepG2 COP reporter; shares compounds with TGFb inhibitor; HepG2 COP-GFP TGF-b reporter, GFP fluorescence, 18 h; cells stimulated by added recombinant TGF-beta; Potency, µM (top dose mostly 46.1 µM), actives largely listed as inhibitors; 3% of 1,600 active; AID 720537; also: nearly all actives have a fitted effect of over 70% in size
Numbers stand for hits; n = inactive; u = inconclusive; x = no result given. Shown are actives, neighbours in structure and some others; about 2.6% of the full set was active somewhere. Unless noted, calls follow the shape of the dose curve; as a rule, active = well fitted curve in the direction sought with a large enough effect; inconclusive = small, poorly fitted or top-dose-only effect, or another doubt; inactive = no such curve, though single readings can be large; an effect the other way counts as inactive or inconclusive.

SMILES	ATXN viability	TGFb inhibitor	Giardia killer	uPA surface inh	ATXN2 expr inh	HepG2 tox-1	TGFb CAGA inh	HepG2 tox-2	CCL64 TGFb inh	COP TGFb inh
NC(=O)CC(NC(=O)c1ccccc1)c1ccc(N2CCC(Cc3ccccc3)CC2)c([N+](=O)[O-])c1 (stereo not drawn)	u	6.3µM	n	u	u	n	23µM	u	u	n
COc1cc(/C=C(/C(=O)c2cccs2)c2nc3ccccc3[nH]2)ccc1O	u	16µM	n	x	u	n	7.3µM	13µM	13µM	n
Cc1cccc(CS(=O)(=O)c2ncc(Cl)c(C(=O)NCc3ccc4c(c3)OCO4)n2)c1	u	7.9µM	u	u	x	14µM	5.8µM	13µM	2.9µM	u
COc1ccc(Cc2c(-c3ccccc3)nc3ccc(Br)cn23)c(C)c1	u	10µM	x	x	n	n	u	u	u	n
CC(C)(C)NC(=O)C[C@H]1C[C@H](C(=O)N2CCCCC2)[C@@]2(C)c3[nH]c4ccc(Cl)cc4c3CCN2C1=O	u	u	n	n	n	n	u	n	n	n
Cc1cccc(C)c1OCCn1c(C2CC(=O)N(Cc3ccc(F)cc3)C2)nc2ccccc21 (stereo not drawn)	x	u	x	x	u	n	x	x	x	x
CNC(=O)C1(C(F)(F)F)C/C(=C/CCO)CCCO1 (stereo not drawn)	x	n	n	x	x	n	x	x	x	x
O=C(Nc1ccc([N+](=O)[O-])cc1)Nc1ccon1	n	10µM	n	n	n	n	u	n	u	n
CCN1C(=O)CC(C(C)C)N(C2CCCC2)c2nc(Nc3ccc(C(=O)NC4CCN(C)CC4)cc3OC)ncc21 (stereo not drawn)	x	u	n	n	u	n	x	x	x	x
Cc1cc(Br)c2c(c1)/C(=C/C(=O)c1cccs1)C(=O)N2	u	u	n	n	u	n	x	x	x	x
CC(=O)c1c(C)[nH]c2ccc(OCC(O)CNCCc3ccccc3)cc12 (stereo not drawn)	x	n	x	x	x	n	x	x	x	x
Cc1ccc2nc(Nc3nc(CSc4nnnn4-c4ccccc4)cc(=O)[nH]3)nc(C)c2c1	x	n	n	n	x	n	x	x	x	x
O=C(CSc1nnc(CCc2ccccc2)n1-c1ccc(Cl)cc1)NCc1ccccc1	n	11µM	n	n	n	n	u	n	u	n
CC(=O)c1ccc(N2CCN(C(=O)CCCn3c(=O)[nH]c4ccc(Br)cc4c3=O)CC2)cc1	u	u	n	u	x	n	x	x	x	x
Cc1cc(C)c2cc(C(=O)N3CCC(C(=O)c4ccc(F)cc4)CC3)[nH]c2c1	n	11µM	n	n	n	n	9.2µM	n	u	n
O=C(NC1CCOCC1)c1ccc(-c2cc(-c3cn[nH]c3-c3ccccn3)ccn2)cc1	x	x	x	x	n	x	x	x	x	x
Cc1nc(Nc2nc(CSc3nc4ccccc4[nH]3)cc(=O)[nH]2)nc2ccccc12	u	18µM	n	u	n	n	5.2µM	4.1µM	6.5µM	n
Cc1ccc(C(=O)NCCc2nnc3n2CCN(Cc2ccnc4ccccc24)CC3)c(C)c1	n	x	x	x	x	x	x	x	x	x
O=C1c2ccc3c4c(ccc(c24)C(=O)N1c1cccc(O)c1)CC3	n	n	n	n	n	n	x	x	x	x
CC(C)C[C@H]1CNC(=S)N1C[C@H]1CCCN1C[C@H](Cc1ccc(O)cc1)N1C[C@H](Cc2ccc(O)cc2)N(CCc2ccccc2)C1=S	x	10µM	x	x	u	n	u	15µM	4.6µM	n
CC(=O)c1ccc(Nc2nc(-c3ccccc3)nc3ccccc23)cc1	u	n	n	n	n	n	n	n	n	n
CC1Sc2ccc(S(=O)(=O)CCC(=O)N3CCN(c4cccc(Cl)c4)CC3)cc2NC1=O (stereo not drawn)	n	16µM	n	u	u	n	18µM	u	u	n
Fc1cccc(CCN2CCNC[C@@H]2c2ccccc2)c1	n	n	n	n	n	n	x	x	x	x
CN(C)c1ccc(C2CNC(c3ccc(Cl)c([N+](=O)[O-])c3)c3[nH]c4ccccc4c32)cc1 (stereo not drawn)	u	8.9µM	n	u	x	n	u	n	21µM	n
Cc1ccc(CNc2nc(CN3CCNC(=O)C3)nc3ccccc23)o1	n	x	x	x	x	x	x	x	x	x
SMILES	ATXN viability	TGFb inhibitor	Giardia killer	uPA surface inh	ATXN2 expr inh	HepG2 tox-1	TGFb CAGA inh	HepG2 tox-2	CCL64 TGFb inh	COP TGFb inh
CC1CCN(c2ccc(-c3cccc(NC(=O)c4ccco4)c3)nn2)CC1	n	n	u	n	n	n	x	x	x	x
Cc1ccc(C(=O)NCC(c2ccco2)N2CCCCC2)s1 (stereo not drawn)	n	n	n	n	x	n	x	x	x	x
Clc1ccc(-n2nnnc2-c2cnc(-c3ccncc3)nc2-c2cccs2)cc1	n	n	n	n	n	n	x	x	x	x
c1ccc(-c2cc3nc(NCC4CC4)nc(NCC4CCCCC4)c3s2)cc1	14µM	10µM	x	x	u	18µM	23µM	7.3µM	5.2µM	n
COC(=O)c1cccc(Nc2c(-c3cc(Br)ccc3O)nc3nc[nH]n23)c1	n	n	x	x	n	n	x	x	x	x
CC(C)C[C@H]1CNC(=S)N1C[C@H]1CCCN1C[C@H](Cc1ccccc1)N1C[C@H](Cc2ccc(O)cc2)N(CCc2ccccc2)C1=S	u	7.1µM	x	x	u	n	12µM	n	u	n
CN1CCN(CCCNC(=O)Cn2c(-c3cccs3)cc3ccccc32)CC1	n	n	x	x	n	n	x	x	x	x
CCOc1ccc(CCN2C(=S)N([C@@H](CC(C)C)CN3CCC[C@@H]3CN3C(=S)NC[C@@H]3CC(C)C)C[C@@H]2Cc2ccc(O)cc2)cc1	13µM	6.3µM	x	x	u	n	u	u	18µM	n
COc1ccc(OC)c2sc(NC(=O)CCS(=O)(=O)c3ccccc3)nc12	u	u	n	7.1µM	n	n	2.3µM	16µM	4.6µM	n
O=C(N=Nc1c(O)[nH]c2ccc(Br)cc12)c1ccccc1-n1cccc1	x	u	n	x	u	n	7.31µM	u	18.4µM	n

Assay outcomes: PubChem, National Center for Advancing Translational Sciences (NCATS)
